This note sets out measurements from ChEMBL document CHEMBL1201862, “PubChem BioAssay data set” (2004).

The structures appear in SMILES notation.

The target of the assay is Beta Lactamase (Pseudomonas aeruginosa) (UniProt Q932Y6). Briefly: Late stage assay provider results from the probe development efforts to identify selective inhibitors of VIM-2 metallo-beta-lactamase: VIM-2-transformed E. coli growth inhibition in the presence of imipenem (synergy). In kind it is functional.

Take `O=c1[nH]c2c(s1)[C@H](c1cccnc1)[C@H]1C3CC[C@@H](C3)[C@H]1S2`: the MIC was > 100 µM (active).
